# From PubChem
# These entries were drawn from the full list.
# aSyn 5UTR act: Activators working through SNCA 5'UTR binding (MLPCN); alpha-synuclein 5'UTR reporter, activators screen; activity score, % (tested at 7.5 µM), hits read low; 300,000 tested, 7.1% active; in the data active = activity score below about -60%
# * hit, by the source's call.
SMILES,aSyn 5UTR act
O=C(c1cc2ccccc2oc1=O)N(Cc1ccccc1)C1CCS(=O)(=O)C1 (stereo unspecified),-88*
Cc1ccc(NC(=O)C2CCCN(c3ncccn3)C2)c(C)c1 (stereo unspecified),-78*
CCCCCCN1C=CC(=C2C(=O)c3ccccc3C2=O)C=C1,107
O=C(CSc1nc2ccsc2c(=O)n1NC(=O)c1ccccc1)NCc1ccco1,-70*
CC(C)(C)c1cnnn1-c1ccc(NC(=O)c2ccc3c(c2)OCO3)cc1,-86*
O=C(NCc1ccccn1)C(=O)Nc1ccccc1,-150*
CCC(=O)NCCc1nc2cc(NC(=O)c3ccco3)ccc2n1C,-73*
CCc1ccc(NC(=S)Nc2cccc(OC)c2)cc1,-109*
Cc1nc2ccccn2c1C(=O)N/N=C/c1ccc2c(c1)OCO2,-96*
Cc1ccccc1-c1ccc(C(=O)Nc2cccc(F)c2)o1,-128*
CCCCC(=O)Nc1cnc(NC(=O)c2cccs2)cc1C,-127*
Cc1cccc(C(=O)N2CCc3cc(-c4nc(NC(=O)CN5CCCC5)sc4C)ccc32)c1,-71*
O=C(/C=C/Nc1ccccc1)c1ccc(Cl)cc1Cl,-122*
c1ccc(OCCOc2ccccc2-c2nnco2)cc1,-64*
O=c1[nH]c(N/N=C/c2ccc(O)cc2)nc2ccccc12,-158*
Cc1cc2ncc(S(C)(=O)=O)c(N)n2n1,60
CSCC(=O)N1CCC(n2nccc2NC(=O)c2ccc3c(c2)OCO3)CC1,-110*
Cc1ccc(NC(=O)n2ncc3c(C)cccc32)c(C)c1,-108*
O=C(Nc1ccc(Cl)c(Cl)c1)N1CCCCCC1,-140*
Cc1ccc(-n2ncc3ccccc3c2=O)cc1Cl,-143*
O=C(Nc1ccc(CN2CCCCC2)cc1)c1ccc(Br)o1,-76*
COc1ccc(-c2cnc3c(-c4ccc(F)cc4)cnn3c2N)cc1,-241*
O=C(Nc1ccc2c(c1)OCO2)c1cnc2n(c1=O)CCS2,-125*
COc1ccc(-c2csc(N(C)C(=O)c3cccs3)n2)cc1,-126*
COc1ccccc1N1CCN(C(=O)C2c3ccccc3Oc3ccccc32)CC1,81
SMILES,aSyn 5UTR act
O=[N+]([O-])c1ccccc1OCCOc1ccccc1[N+](=O)[O-],-138*
CC(C)NC(=O)CCCOc1ccc(Cl)cc1Cl,-68*
CC(=O)Nc1ccc(/C=C/c2ccc3cccc([N+](=O)[O-])c3n2)cc1,-112*
CC1CC(=O)NN=C1c1ccc(NCCO)c([N+](=O)[O-])c1 (stereo unspecified),76
O=C(Nc1ccc(F)cc1F)Nc1ccc(F)cc1F,-87*
COc1ccccc1OCc1nc2ccccc2[nH]1,-70*
O=C(NCc1ccco1)c1ccc2c(c1)C(=O)c1ccccc1-2,-77*
Cn1cnc2cc(NC(=O)c3ccc(Cl)cc3)ccc21,-139*
CCCC1=[N+](CC(=O)c2ccccc2)CCn2cccc21,-72*
C=CCSc1nc2ccccc2n1C(=O)/C=C/c1ccc(OC)c(OC)c1,-219*
C=CCSc1n[nH]c(-c2ccc(OCCC)cc2)n1,-164*
Cc1cc(/C=C2\NC(=S)N(C)C2=O)ccc1N1CCCC1,-206*
CCOc1cccc(Nc2ccc([N+](=O)[O-])cn2)c1,-102*
COc1ccc(NC(C)c2ccccc2)cc1 (stereo unspecified),-91*
O=C(Nc1ccc(OC(F)(F)F)cc1)Nc1cccnc1,-110*
CC(=O)c1cccc(N/C=C\C(=O)c2ccc(C)cc2)c1,-159*
COc1ccc(C(=O)/C=C(\C)Nc2ccc3c(c2)OCO3)cc1,-170*
COc1ccc(Nc2ncnc3sc(C)cc23)c(OC)c1,-82*
CCCCCC(=O)N/N=C(\C)c1ccc(NC(=O)c2ccco2)cc1,-107*
COc1cccc(Nc2ncnc3ccccc23)c1,-123*
Cc1ccc(-n2nc(C)c(NC(=O)CCl)c2C)cc1,-146*
CCCOc1ccc(C(=O)NNC(=S)NC(=O)c2ccccc2)cc1,80
O=C(NCCn1ccc2ccccc21)c1ccc2c(c1)OCO2,-108*
Fc1cc(Br)ccc1COc1ccc(-c2nnco2)cc1,-133*
O=c1cc2oc3cc(O)c(O)cc3c(-c3ccccc3[N+](=O)[O-])c-2cc1O,71
SMILES,aSyn 5UTR act
N#Cc1nc(-c2ccccc2Cl)oc1N1CCCCC1,-69*
CCC1(c2ccc(F)cc2)NC(=O)N(CC(=O)Nc2ccc(-c3nc4ccc(C)cc4s3)cc2)C1=O (stereo unspecified),-201*
COc1ccc(NC(=O)/C=C/c2cccc(Br)c2)cn1,-190*
O=C(CNC(=O)c1ccc2c(c1)OCO2)Nc1ncccc1O,-77*
COc1ccc(NC(=O)Cn2nnc(-c3ccccc3NC(=O)c3cccs3)n2)cc1,-169*
COc1ccc(-n2cc3ccc([N+](=O)[O-])cc3n2)cc1,-91*
CS(=O)(=O)c1ccccc1C(=O)Nc1ccc(-c2nc3ccccc3[nH]2)cc1,-156*
O=C1NCCN/C1=C\C(=O)c1ccc(Cl)cc1,-109*
Cc1occc1C(=O)N/N=C/c1ccc2c(c1)OCO2,-67*
CCCNc1nc(Cl)nc(Nc2ccc(Cl)cc2)n1,-63*
Cc1csc(Nc2ccccc2)[n+]1-c1ccccc1,-69*
C/C=C/c1ccc(OCCOc2cc(C=O)ccc2OC)c(OC)c1,-105*
Cc1ccc(C(=O)N/N=C/c2cccc(OC(=O)/C=C/c3ccco3)c2)cn1,-100*
COc1ccc(-c2ccc(CO)o2)cc1N,-82*
N/C(=C\C(=O)c1cc(Cl)ccc1O)C(Cl)(Cl)Cl,-80*
C/C(=C\C(=O)c1ccccc1)NCc1ccc(F)cc1,-64*
O=C(NNC(=O)c1ccccc1O)c1cc2ccccc2o1,-86*
O=C(NCCc1ccccc1)c1cnc(Cl)c(Cl)c1,-119*
CCc1ccc(NC(=O)C2C3C=CC(C4CC34)C2C(=O)O)cc1 (stereo unspecified),-74*
C/C(=N\NC(=S)Nc1cccc(C)c1)c1ccccc1,-100*
CC1CCC/C=C/C(=O)c2c(O)cc(O)cc2CC(=O)O1 (stereo unspecified),-153*
O=C(Nc1ccc(Cl)c([N+](=O)[O-])c1)c1ccco1,-67*
CCCOC(=O)c1ccc(NC(=O)C2CCCO2)cc1 (stereo unspecified),-110*
CCS(=O)(=O)n1nc(-c2ccccc2)nc1NCc1ccco1,-71*
Cc1ccc2[nH]c(C)c(/C=N/Nc3nc4ccccc4s3)c2c1,-140*
SMILES,aSyn 5UTR act
Nc1c(C(=O)Nc2nc3ccccc3s2)sc2nc(-c3cccs3)ccc12,106
Cc1cc(C(=O)N/N=C/c2cc(Br)cc(Br)c2OC(=O)c2ccccc2)n[nH]1,89
N#C/C(=C\c1ccc(N2CCCC2)c([N+](=O)[O-])c1)c1nc2ccccc2[nH]1,-80*
Cc1cccc(-n2c(C)cc(C=C3C(=O)c4ccccc4C3=O)c2C)c1,-91*
COc1ccc(N=Nc2ccc(N)nc2N)cc1,-68*
Cc1ccc(-n2nc(-c3ccc(N)cc3)cc2N)cc1,-132*
Cc1ccc2cc(NC(=O)Cc3ccccc3)ccc2n1,-127*
CCOc1ccc(-c2ccc(SC)nn2)cc1,76
O=C(Nc1ccc2oc(-c3ccccc3)nc2c1)c1cc(-n2cnnc2)ccc1Cl,-64*
O=C(Nc1ccc2c(c1)OCCO2)c1cccnc1,-141*
